Here are results for 22 molecules from PubChem BioAssay (NCATS).

Inconclusive results are not listed. A call without a number means that no potency is given here. Activity calls are given as the source filed them. The call rests on the fitted dose curve; in most records, active means well fitted inhibition curve with a large enough effect; inconclusive means small, poorly fitted or top-dose-only effect; inactive means flat fitted curve, though single readings scatter.

The test system of this test is P93_24. Kind of test: qHTS profiling for inhibitors of Plasmodium falciparum proliferation (AID 504749). Further: nearly all actives have a fitted effect of over 60% in size. The settings on record: P. falciparum in erythrocytes, SYBR Green DNA, 72 h; series mostly up to 28.7 µM. The method, boiled down:
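In a 72 h erythrocytic culture (37 C, humidified, 5% CO2) at 2.5% hematocrit and 0.3% starting parasitemia, compounds were tested; SYBR Green I in detergent lysis buffer stained parasite DNA overnight.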
(qHTS replaces the single test concentration by a dilution series.)
For `CC(C)C(=O)Nc1ccc([N+](=O)[O-])c(C(F)(F)F)c1`, the Potency result was “inactive”. As for `NC(=O)NO`, the entry is “inactive”.

Consider `CCOC(=O)C(C)(C)Oc1ccc(Cl)cc1`, for which the Potency result is “inactive”. Then `CC(CCc1ccc(O)cc1)NCCc1ccc(O)c(O)c1` (configuration not stated), with “inactive”; and `Cc1cn([C@H]2C[C@H](N=[N+]=[N-])[C@@H](CO)O2)c(=O)[nH]c1=O`, with “inactive”.

`Cc1cc(C(C)(C)C)c(O)c(C)c1CC1=NCCN1`: the Potency entry is “inactive”. As for `NS(=O)(=O)c1cc2c(cc1Cl)NCNS2(=O)=O`, the entry is “inactive”. Then `CCOC(=O)c1ncn2c1CN(C)C(=O)c1cc(F)ccc1-2`, with “inactive”. As for `COC(=O)Nc1nc2ccc(C(=O)c3cccs3)cc2[nH]1`, the entry is “inactive”; as for `Clc1ccc2nsnc2c1NC1=NCCN1`, “inactive”.

`Cn1c(=O)c2c(ncn2C)n(C)c1=O`: the Potency entry is “inactive”. Then `CC(C)Cc1ccc(C(C)C(=O)O)cc1` (configuration not stated), with “inactive”; and `Cn1cnc2c1c(=O)[nH]c(=O)n2C`, with “inactive”; and `Cn1c(=O)c2[nH]cnc2n(C)c1=O`, with “inactive”. Then `NCCCCCC(=O)O`, with “inactive”; and `CC(C)(Oc1ccc(C2CC2(Cl)Cl)cc1)C(=O)O` (configuration not stated), with “inactive”; and `CN1C(C(=O)Nc2ccccn2)=C(O)c2ccccc2S1(=O)=O`, with “inactive”. Consider `N[C@@H](Cc1c[nH]c2ccc(O)cc12)C(=O)O`, for which the Potency entry was “inactive”. As for `COc1cc2c(c(OC)c1OC)-c1ccc(OC)c(=O)cc1[C@@H](NC(C)=O)CC2`, the entry is “inactive”. As for `Cc1cnc(C(=O)NCCc2ccc(S(=O)(=O)NC(=O)NC3CCCCC3)cc2)cn1`, the entry is “inactive”; as for `CN1CCN2c3ccccc3Cc3ccccc3C2C1` (configuration not stated), “inactive”; as for `Nc1nnc(-c2cccc(Cl)c2Cl)c(N)n1`, “inactive”.
